The list is not random: actives were taken first. Their share in the collection is about 3.2%.
EWS-Fli block = inhibitors of EWS/Fli oncoprotein transcriptional activity; AID 651661; inhibition, % at 12.6 µM; A673 NR0B1-luciferase reporter, viability-normalised; 350,000 tested, 0.67% active;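 active = mean inhibition of at least 50% after viability correction, with every replicate also passing that limit; inconclusive = mean reaches 50% but only one of two replicates passes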;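 also: firefly luciferase signal divided by Alamar Blue viability fluorescence both relative to DMSO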
EBV LMP1 NFkB = inhibitors of Epstein-Barr LMP1-induced NF-kappaB reporter; AID 504558; 350,000 tested, 0.69% active; inhibition, % at 12.5 µM; LMP1-induced NF-kappaB luciferase reporter cells, luminescence; in the data active = inhibition above about 41%; inconclusive = no clear call, values can overlap the other calls
PAX8 reporter = PAX8 transcriptional activity inhibition; RMG-I TPO-luciferase reporter, SteadyGlo, 24 h; inhibition, % at 12.6 µM; 360,000 tested, 1.2% active; AID 652154;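 active = mean replicate inhibition at least 60% with every replicate also reaching 60%; inconclusive = only one of the two criteria is met; inactive = mean below 60% and not all replicates reaching 60%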;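 also: luciferase light reporting Pax8 driven TPO promoter activity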
LGR2 inh = blocks bursicon-induced cAMP signaling via Drosophila LGR2 | HEK293 LGR2, CRE-luciferase, bursicon-stimulated, 4 h | inhibition, % at 9.99 µM | 380,000 tested, 0.35% active | AID 720647;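 active = drop in luminescence signal, shown as inhibition above about 50% in the replicate tests, limit read from the data, passing the limit was not always enough; inconclusive = probably only some replicates passing the limit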;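 also: agonist challenge used bursicon conditioned medium at about half maximal strength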
TROY NFkB inh = blocks TROY-dependent signaling in reporter cells; Q293 LMP1-TROYcd NF-kB luciferase reporter, 4 h; inhibition, % at 10 µM; 360,000 tested, 0.98% active;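 active = compounds whose plate-normalised and pattern-corrected inhibition of the luciferase reporter signal at the single screening dose is 50% or more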
TWEAK-Fn14 inh = inhibitors of TWEAK-Fn14 interaction signaling. inhibition, % at 10 µM. TWEAK-stimulated Fn14 reporter cells, luciferase luminescence, 8 h. 360,000 tested, 2% active. AID 1159606; in the data active = inhibition above about 50%
Numbers stand for hits; - = inactive; ? = inconclusive; . = no result given.

SMILES	EWS-Fli block	EBV LMP1 NFkB	PAX8 reporter	LGR2 inh	TROY NFkB inh	TWEAK-Fn14 inh
Cc1cccc(N(C)S(=O)(=O)c2ccc3c(c2)C(C)(C)C(=O)N3C)c1	-	-	-	-	-	88
COc1ccc(S(=O)(=O)N(C)C[C@H]2Oc3c(NC(=O)CCC(F)(F)F)cccc3C(=O)N([C@H](C)CO)C[C@@H]2C)cc1	-	56	-	-	-	-
COc1ccc(/C=N/Nc2ncnc3sc4c(c23)CCCC4)cc1OC	.	-	-	-	82	90
CCCCN(CC)c1nc(-c2ccncc2)nc2ccccc12	.	-	.	.	-	56.9
Cn1c(N)c(C(=O)COC(=O)c2cc(S(=O)(=O)N3CCOCC3)ccc2F)c(=O)n(C)c1=O	67.0	-	-	-	-	-
Cc1nn(-c2ccccc2)c(C)c1/C=N/NC(=O)c1cc(C(C)(C)C)[nH]n1	.	-	.	-	-	-
Cc1ccsc1/C=C/c1ccc2cccc(O)c2n1	.	-	.	.	-	-
CCc1cc(SC#N)cc(C)c1N	-	-	-	-	57	-
COc1ccc(NC(=O)N(C)C[C@@H]2Oc3ccc(NC(=O)C4CCCCC4)cc3CC(=O)N([C@H](C)CO)C[C@H]2C)cc1	-	.	.	-	.	.
COc1ccccc1C#Cc1cnc2c(c1)C(=O)N([C@H](C)CO)C[C@@H](C)[C@@H](CN(C)C(=O)CN(C)C)O2	-	.	.	-	.	.
Cc1ccccc1NC(=O)c1nc(S(C)(=O)=O)ncc1Cl	74	-	-	-	-	-
c1csc(CCNc2ncnc3sc4c(c23)CCC4)c1	-	-	-	.	54	61
CCC(=O)Nc1ccc2c(c1)OCCO2	.	-	-	.	-	-
COc1ccc(CN(C)C[C@@H]2OCCCC[C@@H](C)Oc3ccc(NC(=O)CCCN(C)C)cc3C(=O)N([C@H](C)CO)C[C@@H]2C)cc1	-	.	-	-	.	.
O=C(Nc1ccc(-c2nc3cccnc3s2)cc1)C1CCCO1 (stereo not drawn)	66	65	-	90	60	99
CC(=O)Nc1ccc(S(=O)(=O)NC(C)C(=O)NCC(c2ccco2)N2CCCCC2)cc1 (stereo not drawn)	-	-	-	-	-	-
CCCC(=O)Nc1ccccc1NC(=O)c1ccc2c(c1)OCO2	-	78	-	-	-	-
COc1ccc(S(=O)(=O)/N=C2/NC(=O)/C(=C/c3ccco3)S2)cc1	-	-	70	-	-	-
O=C1C2C3c4ccccc4C(c4ccccc43)C2c2nc3ccccc3n21 (stereo not drawn)	.	-	.	-	.	52
COc1ccc(S(=O)(=O)Nc2ccc3c(c2)C(=O)N([C@@H](C)CO)C[C@@H](C)[C@@H](CN(C)Cc2ccc(Cl)c(Cl)c2)OCCCC[C@@H](C)O3)cc1	-	.	-	-	.	.
Cc1cc(O)c2c(c1O)C(=O)[C@]13C(=C2O)C(=O)[C@@H]2[C@@H](O)[C@H]1[C@@H]1[C@H](O)[C@H]3C(=O)C3=C(O)c4c(O)cc(C)c(O)c4C(=O)[C@]312	.	-	.	.	-	65
c1ccc(N=Nc2ccc(C3=NCCO3)cc2)cc1	-	-	-	81	-	-
OC(c1ccccc1)(c1ccccc1)C1CCN(CCCOc2cccc(Cl)c2)CC1	-	.	-	-	.	.
O=C(Nc1ccc2oc(-c3ccncc3)nc2c1)c1ccc2c(c1)OCCO2	-	-	-	-	-	-
CC(C)(C)c1ccc(-c2nnc3sc(-c4ccccn4)nn23)cc1	-	-	-	-	72	74
SMILES	EWS-Fli block	EBV LMP1 NFkB	PAX8 reporter	LGR2 inh	TROY NFkB inh	TWEAK-Fn14 inh
Cc1ccc(S(=O)(=O)N(C)C[C@H]2Oc3ccc(NS(=O)(=O)c4ccc(F)cc4)cc3CC(=O)N([C@H](C)CO)C[C@@H]2C)cc1	-	.	-	-	.	.
O=C(Nc1ccc2c(c1)OCCO2)C(c1ccnc2ccccc12)N1CCN(c2ccc(C(F)(F)F)cn2)CC1 (stereo not drawn)	-	.	-	-	69	89
COc1ccc(CCNc2oc(-c3ccco3)nc2C#N)cc1	.	-	.	-	-	-
COc1ccc2c3c(n(C)c2c1)[C@@H](CO)N(C(=O)c1cccc(F)c1)CC31CCN(C(=O)c2cccc(F)c2)CC1	-	.	.	-	.	.
CC(=O)c1ccc(N2CCN(c3ccc(S(=O)(=O)NCCCN(C)C)cc3[N+](=O)[O-])CC2)cc1	-	-	-	-	-	-
C[C@H]1CN([C@@H](C)CO)C(=O)Cc2cc(NS(=O)(=O)c3cn(C)cn3)ccc2O[C@H]1CN(C)S(=O)(=O)c1ccccc1	-	.	-	-	.	.
COc1ccccc1S(=O)(=O)N(C)C[C@H]1Oc2cc(C#CCC3CCCC3)ccc2S(=O)(=O)N([C@H](C)CO)C[C@@H]1C	-	.	73	-	.	.
C[C@@H]1CN([C@@H](C)CO)C(=O)c2cc(NS(=O)(=O)c3ccc(Cl)cc3)ccc2O[C@@H](C)CCCCO[C@H]1CN(C)S(=O)(=O)c1ccc(Cl)cc1	-	.	-	-	.	.
C[N+](C)(CCOc1ccccc1)Cc1ccccc1 (tested in a mixture with another compound)	.	-	-	-	71.1	-
COc1ccc(CN(C)C[C@H]2Oc3ccc(NC(=O)CCCCCC(=O)Nc4ccccc4N)cc3C(=O)N([C@H](C)CO)C[C@H]2C)cc1	-	.	-	-	.	.
C[C@H]1CCCCO[C@H](CN(C)Cc2ccc(Cl)c(Cl)c2)[C@@H](C)CN([C@@H](C)CO)C(=O)c2cc(NS(=O)(=O)c3ccccc3)ccc2O1	-	.	-	-	.	.
O=C(C[C@H]1CC[C@@H](NC(=O)c2ccccc2)[C@@H](CO)O1)NCCc1ccncc1	-	.	.	-	.	.
CCN1CCCC(OC(=O)C(c2ccccc2)c2ccccc2)C1 (stereo not drawn)	-	-	-	.	-	-
N#C/C(=N\Nc1cccc(C(F)(F)F)c1)C(=O)c1csc(-c2cccnc2)n1	-	-	-	-	66	-
Cn1ncc2c(N3CCN(c4ccc(Cl)c(Cl)c4)CC3)ncnc21	-	-	-	-	-	85
N#Cc1nc(-c2ccco2)oc1NCCc1ccccc1	.	-	.	.	.	61
Cc1ccc(S(=O)(=O)N2CCCCC2)cc1NC(=O)Cn1ncc(Cl)c(Cl)c1=O	75.0	-	99.3	53.6	80.4	100.5
CN(C)CC1CCC/C(=C\c2ccc(OC(=O)/C=C/c3ccccc3)cc2)C1=O (stereo not drawn)	-	-	.	-	-	-
CCCNC(=O)C[C@@H]1CC[C@H]2[C@H](COc3ccc(NC(=O)c4cc(C)on4)cc3C(=O)N2C)O1	-	.	-	-	.	.
Cc1ccc(Sc2cnc3ccccc3n2)cc1	.	56	.	.	-	-
C(=C\c1ccccc1)/C=N/N1CCN(c2ccccn2)CC1	.	85	.	.	-	-
CCN(CC)c1ccc(-c2nn3c(-c4n[nH]c5c4CCC5)nnc3s2)cc1	.	-	.	.	52	-
CC(C)NC(=O)N(C)C[C@H]1Oc2c(NC(=O)c3ccc(-c4nccs4)cc3)cccc2C(=O)N([C@H](C)CO)C[C@H]1C	-	.	.	-	.	.
CSc1nc(N2CCOCC2)c2c(c1C#N)CCCCC2	.	-	.	-	-	93.0
Cc1ccc(-c2ccc([C@@H]3[C@@H]4CN(Cc5ccccc5F)C[C@H]3N4)cc2)cc1	-	.	89	-	.	.
C=CC[C@]12N=C(c3ccc(OCCCO)cc3)O[C@H]1c1ccccc1CN(C(=O)c1ccccc1)C2=O	-	.	-	.	.	.
C[C@@H]1CCCCO[C@H](CN(C)Cc2ccccc2)[C@@H](C)CN([C@H](C)CO)C(=O)c2cc(NC(=O)Nc3ccc(C(F)(F)F)cc3)ccc2O1	-	.	-	-	.	.
CO[C@@H](CN(C)S(=O)(=O)c1ccc(C)cc1)[C@@H](C)CN(Cc1ccccc1Cl)[C@H](C)CO	-	.	.	-	.	.
